Reference: the supplement of paper PMC10849652
Targets with a hit are over-represented here; the source holds about 7,900 in all. About 0.6% of all pairs of compound and target were hits. Unmarked numbers belong to inactive results.

Columns and labels:
Test in all cases: log2 fold change, soluble protein after heating vs DMSO (PISA); higher = thermal stabilisation; K562 cells, 10 uM, 30 min; active = over 0.2 and 3.5 SD of the protein, either way, in both replicates (recomputed)
[1] = compound: CC[C@@H]1C(=O)N(C)c2cnc(Nc3ccc(C(=O)NC4CCN(C)CC4)cc3OC)nc2N1C1CCCC1
Procedure, shortened: (§1)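 Thermal stability values are relative to control samples and come from duplicates. They are expressed as log2 fold changes. For measurement, K562 cells (2×10^6 cells/mL) received 10 μM compound for 30 min, and aliquots were heated for 3 min over 48°C-58°C, pooled, and extracted at 4°C in PBS with 0.5% NP-40. Soluble protein, the supernatant after 21,000xg for 90 min, was quantified by TMTpro 16plex LC-MS/MS with equalised channel sums.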

volasertib = compound: CC[C@@H]1C(=O)N(C)c2cnc(Nc3ccc(C(=O)N[C@H]4CC[C@H](N5CCN(CC6CC6)CC5)CC4)cc3OC)nc2N1C(C)C [volasertib]
Procedure, shortened: as §1

[2] = compound: CC[C@H](C)N1C=C(C2=C(C=C(C=C21)C3=CN=C(C=C3)N4CCNCC4)C(=O)NCC5=C(C=C(NC5=O)C)C)C
Procedure, shortened: as §1

epoxomicin = compound: CC[C@H](C)[C@@H](C(=O)N[C@@H]([C@@H](C)O)C(=O)N[C@@H](CC(C)C)C(=O)[C@]1(CO1)C)NC(=O)[C@H]([C@@H](C)CC)N(C)C(=O)C [epoxomicin]
Procedure, shortened: as §1

[3] = compound: CCn1c(C(=O)N(C2CC2)C2CC2)cc2c3c(ncn3C)c(Nc3cc(C)n(C)n3)nc21
Procedure, shortened: as §1

[4] = compound: CCn1cc(-c2ccnc3[nH]c(-c4cccc(CN(C)C)c4)cc23)c(-c2ccc(NC(=O)N(C)C)cc2)n1
Procedure, shortened: as §1

[5] = compound: CN(C)CC(=O)Nc1ccc2[nH]c(=O)c3ccccc3c2c1
Procedure, shortened: as §1

rosiglitazone = compound: CN(CCOC1=CC=C(C=C1)C[C@H]2C(=O)NC(=O)S2)C3=CC=CC=N3 (racemic) [rosiglitazone]
Procedure, shortened: as §1

[6] = compound: CN1C2=C(C3=C1C(=O)N(N=C3)CC4=CC(=CC=C4)N)SC(=C2)S(=O)C
Procedure, shortened: as §1

[7] = compound: CN1CCC(CNc2ccc3ncc(-c4cccc(OC(F)(F)F)c4)n3n2)CC1
Procedure, shortened: as §1

saracatinib = compound: CN1CCN(CCOc2cc(OC3CCOCC3)c3c(Nc4c(Cl)ccc5c4OCO5)ncnc3c2)CC1 [saracatinib]
Procedure, shortened: as §1

sotrastaurin = compound: CN1CCN(c2nc(C3=C(c4c[nH]c5ccccc45)C(=O)NC3=O)c3ccccc3n2)CC1 [sotrastaurin]
Procedure, shortened: as §1

alvocidib = compound: CN1CC[C@H](c2c(O)cc(O)c3c(=O)cc(-c4ccccc4Cl)oc23)[C@H](O)C1 [alvocidib]
Procedure, shortened: as §1

Tubastatin A = compound: CN1CCc2c(c3ccccc3n2Cc2ccc(C(=O)NO)cc2)C1 [Tubastatin A]
Procedure, shortened: as §1

[8] = compound: CNC(=O)C1=CC=CC=C1NC2=NC(=NC=C2Cl)NC3=C(C=C(C=C3)N4CCOCC4)OC
Procedure, shortened: as §1

defactinib = compound: CNC(=O)c1ccc(Nc2ncc(C(F)(F)F)c(NCc3nccnc3N(C)S(C)(=O)=O)n2)cc1 [defactinib]
Procedure, shortened: as §1

rucaparib = compound: CNCc1ccc(-c2[nH]c3cc(F)cc4c3c2CCNC4=O)cc1 [rucaparib]
Procedure, shortened: as §1

[9] = compound: CNc1nc(-c2ccc3c(N)n[nH]c3c2)cc(N2C[C@@H](C(=O)NC3CCCCC3)CC[C@H]2C)n1
Procedure, shortened: as §1

encorafenib = compound: COC(=O)N[C@@H](C)CNc1nccc(-c2cn(C(C)C)nc2-c2cc(Cl)cc(NS(C)(=O)=O)c2F)n1 [encorafenib]
Procedure, shortened: as §1

[10] = compound: COC(=O)[C@H](CCSC)NC(=O)C1=C(C=C(C=C1)NC[C@H](CS)N)C2=CC=CC=C2
Procedure, shortened: as §1

Chain of UniProt O15228 (O15228 whole entry, looked up): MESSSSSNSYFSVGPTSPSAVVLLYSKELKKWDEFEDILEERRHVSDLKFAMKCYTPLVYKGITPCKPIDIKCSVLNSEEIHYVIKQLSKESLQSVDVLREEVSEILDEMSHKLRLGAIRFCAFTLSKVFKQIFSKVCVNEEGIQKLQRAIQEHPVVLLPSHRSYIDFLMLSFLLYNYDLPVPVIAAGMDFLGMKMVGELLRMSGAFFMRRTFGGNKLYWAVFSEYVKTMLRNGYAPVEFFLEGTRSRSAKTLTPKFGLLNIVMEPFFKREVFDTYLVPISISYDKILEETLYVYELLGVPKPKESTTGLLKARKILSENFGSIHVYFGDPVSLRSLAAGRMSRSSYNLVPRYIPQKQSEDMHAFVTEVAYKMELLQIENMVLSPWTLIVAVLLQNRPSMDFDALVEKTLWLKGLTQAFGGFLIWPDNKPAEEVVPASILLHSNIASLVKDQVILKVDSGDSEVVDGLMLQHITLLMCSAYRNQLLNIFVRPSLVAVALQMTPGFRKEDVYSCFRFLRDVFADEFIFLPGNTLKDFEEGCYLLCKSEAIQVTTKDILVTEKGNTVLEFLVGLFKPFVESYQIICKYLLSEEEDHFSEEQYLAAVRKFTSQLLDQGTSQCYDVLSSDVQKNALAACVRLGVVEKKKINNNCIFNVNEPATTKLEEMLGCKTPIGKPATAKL
Chain of UniProt O14929 (O14929 whole entry, looked up): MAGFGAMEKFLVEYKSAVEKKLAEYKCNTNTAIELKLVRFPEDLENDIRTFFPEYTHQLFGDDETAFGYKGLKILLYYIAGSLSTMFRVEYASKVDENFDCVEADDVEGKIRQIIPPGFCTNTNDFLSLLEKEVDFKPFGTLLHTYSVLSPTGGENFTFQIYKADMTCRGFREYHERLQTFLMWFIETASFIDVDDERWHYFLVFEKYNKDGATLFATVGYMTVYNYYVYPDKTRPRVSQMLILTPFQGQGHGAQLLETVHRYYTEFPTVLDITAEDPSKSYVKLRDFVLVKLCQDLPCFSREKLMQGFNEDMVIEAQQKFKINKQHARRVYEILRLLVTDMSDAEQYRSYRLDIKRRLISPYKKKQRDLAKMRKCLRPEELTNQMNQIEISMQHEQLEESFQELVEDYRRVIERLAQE
Chain of UniProt Q7Z4H3 (Q7Z4H3 whole entry, looked up): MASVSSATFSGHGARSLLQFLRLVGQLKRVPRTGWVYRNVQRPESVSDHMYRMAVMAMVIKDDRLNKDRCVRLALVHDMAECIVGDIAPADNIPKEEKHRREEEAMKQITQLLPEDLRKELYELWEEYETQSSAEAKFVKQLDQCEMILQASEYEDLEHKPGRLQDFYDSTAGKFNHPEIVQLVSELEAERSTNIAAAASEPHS
Chain of UniProt P30711 (P30711 whole entry, looked up): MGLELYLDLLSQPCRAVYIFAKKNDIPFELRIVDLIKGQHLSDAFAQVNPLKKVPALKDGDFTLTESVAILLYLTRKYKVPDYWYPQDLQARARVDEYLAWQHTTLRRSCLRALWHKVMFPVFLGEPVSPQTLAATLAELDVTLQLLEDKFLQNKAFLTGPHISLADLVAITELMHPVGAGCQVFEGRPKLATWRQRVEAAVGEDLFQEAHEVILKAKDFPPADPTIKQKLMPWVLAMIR
Chain of UniProt Q9UJY4 (Q9UJY4 whole entry, looked up): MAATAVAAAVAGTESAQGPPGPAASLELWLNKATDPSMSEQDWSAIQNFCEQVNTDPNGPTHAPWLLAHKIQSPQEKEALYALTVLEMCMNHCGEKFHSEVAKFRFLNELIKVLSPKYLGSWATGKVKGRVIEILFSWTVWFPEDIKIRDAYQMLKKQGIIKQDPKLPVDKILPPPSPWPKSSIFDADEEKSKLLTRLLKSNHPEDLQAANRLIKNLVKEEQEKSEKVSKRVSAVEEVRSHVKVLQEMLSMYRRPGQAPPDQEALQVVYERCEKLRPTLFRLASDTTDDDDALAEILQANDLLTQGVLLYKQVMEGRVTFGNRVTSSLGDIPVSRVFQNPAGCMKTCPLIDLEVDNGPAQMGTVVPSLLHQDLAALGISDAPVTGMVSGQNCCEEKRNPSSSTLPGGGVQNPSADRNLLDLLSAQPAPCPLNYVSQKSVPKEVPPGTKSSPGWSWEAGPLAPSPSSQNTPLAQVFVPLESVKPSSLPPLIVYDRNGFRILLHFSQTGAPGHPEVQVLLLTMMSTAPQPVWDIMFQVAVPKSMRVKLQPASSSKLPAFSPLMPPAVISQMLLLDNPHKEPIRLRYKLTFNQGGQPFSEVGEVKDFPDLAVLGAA
Chain of UniProt Q8IWJ2 (Q8IWJ2 whole entry, looked up): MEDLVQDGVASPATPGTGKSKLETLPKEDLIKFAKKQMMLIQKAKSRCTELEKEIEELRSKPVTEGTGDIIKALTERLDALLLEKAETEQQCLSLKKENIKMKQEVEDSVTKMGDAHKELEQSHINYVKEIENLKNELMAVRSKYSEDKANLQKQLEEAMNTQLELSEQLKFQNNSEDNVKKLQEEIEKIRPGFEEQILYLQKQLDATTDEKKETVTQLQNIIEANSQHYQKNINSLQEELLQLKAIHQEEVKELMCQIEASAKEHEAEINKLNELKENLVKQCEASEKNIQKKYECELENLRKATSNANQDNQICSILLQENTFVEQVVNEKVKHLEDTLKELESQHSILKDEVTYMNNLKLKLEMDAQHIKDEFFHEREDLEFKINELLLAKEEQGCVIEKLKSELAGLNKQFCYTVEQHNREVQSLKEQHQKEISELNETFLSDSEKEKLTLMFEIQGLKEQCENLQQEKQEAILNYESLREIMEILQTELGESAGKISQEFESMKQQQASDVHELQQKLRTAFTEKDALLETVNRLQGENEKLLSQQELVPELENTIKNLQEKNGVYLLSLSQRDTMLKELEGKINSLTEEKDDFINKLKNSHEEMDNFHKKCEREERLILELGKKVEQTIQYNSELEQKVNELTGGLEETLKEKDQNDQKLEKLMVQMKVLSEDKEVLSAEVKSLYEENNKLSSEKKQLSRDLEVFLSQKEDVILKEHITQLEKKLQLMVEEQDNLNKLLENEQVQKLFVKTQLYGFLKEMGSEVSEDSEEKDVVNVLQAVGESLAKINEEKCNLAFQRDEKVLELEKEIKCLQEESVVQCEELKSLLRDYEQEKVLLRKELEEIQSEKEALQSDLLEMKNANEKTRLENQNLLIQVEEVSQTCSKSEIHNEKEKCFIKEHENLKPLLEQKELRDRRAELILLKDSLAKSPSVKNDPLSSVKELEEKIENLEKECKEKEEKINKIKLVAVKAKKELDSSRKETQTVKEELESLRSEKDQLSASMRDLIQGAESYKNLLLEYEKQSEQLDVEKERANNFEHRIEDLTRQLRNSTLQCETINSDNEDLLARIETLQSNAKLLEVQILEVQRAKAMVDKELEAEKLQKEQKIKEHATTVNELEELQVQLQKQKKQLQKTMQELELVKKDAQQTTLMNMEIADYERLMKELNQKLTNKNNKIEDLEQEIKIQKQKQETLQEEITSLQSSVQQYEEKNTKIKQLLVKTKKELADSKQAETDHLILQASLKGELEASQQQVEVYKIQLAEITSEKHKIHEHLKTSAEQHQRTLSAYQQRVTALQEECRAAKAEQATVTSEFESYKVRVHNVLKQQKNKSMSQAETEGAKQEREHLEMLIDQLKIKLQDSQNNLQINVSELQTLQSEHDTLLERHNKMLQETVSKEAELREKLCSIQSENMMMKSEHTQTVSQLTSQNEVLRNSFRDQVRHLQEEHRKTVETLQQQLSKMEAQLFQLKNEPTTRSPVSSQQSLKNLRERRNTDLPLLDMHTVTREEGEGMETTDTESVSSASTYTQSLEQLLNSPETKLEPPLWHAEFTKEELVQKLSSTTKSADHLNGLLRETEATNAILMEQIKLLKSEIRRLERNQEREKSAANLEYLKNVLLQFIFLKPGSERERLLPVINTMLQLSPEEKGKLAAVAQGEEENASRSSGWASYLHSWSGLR
Chain of UniProt O95363 (O95363 whole entry, looked up): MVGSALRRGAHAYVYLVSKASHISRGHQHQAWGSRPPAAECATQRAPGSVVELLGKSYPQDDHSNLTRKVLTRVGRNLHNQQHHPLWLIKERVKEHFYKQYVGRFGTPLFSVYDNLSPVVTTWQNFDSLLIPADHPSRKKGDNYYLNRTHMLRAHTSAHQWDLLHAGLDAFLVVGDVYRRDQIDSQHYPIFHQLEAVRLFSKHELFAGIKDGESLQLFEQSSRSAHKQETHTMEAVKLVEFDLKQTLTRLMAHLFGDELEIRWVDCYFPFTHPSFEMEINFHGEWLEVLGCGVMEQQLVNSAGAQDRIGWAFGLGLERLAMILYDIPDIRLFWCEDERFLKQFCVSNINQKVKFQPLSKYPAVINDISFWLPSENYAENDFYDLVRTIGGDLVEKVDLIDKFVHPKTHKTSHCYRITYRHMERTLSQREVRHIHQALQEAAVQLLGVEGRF
Chain of UniProt P31943 (P31943 whole entry, looked up): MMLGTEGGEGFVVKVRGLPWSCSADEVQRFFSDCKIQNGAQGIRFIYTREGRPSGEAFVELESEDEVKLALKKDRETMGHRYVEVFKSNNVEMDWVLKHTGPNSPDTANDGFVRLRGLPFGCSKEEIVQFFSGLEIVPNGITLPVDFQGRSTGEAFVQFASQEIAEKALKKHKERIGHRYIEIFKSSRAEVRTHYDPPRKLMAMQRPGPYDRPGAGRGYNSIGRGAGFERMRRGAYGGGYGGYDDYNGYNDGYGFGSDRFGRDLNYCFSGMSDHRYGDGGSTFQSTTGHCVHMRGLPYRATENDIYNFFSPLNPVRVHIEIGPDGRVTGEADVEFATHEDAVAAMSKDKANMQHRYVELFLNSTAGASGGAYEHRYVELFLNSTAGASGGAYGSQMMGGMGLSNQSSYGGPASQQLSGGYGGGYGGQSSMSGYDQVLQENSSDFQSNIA
Chain of UniProt P69905 (P69905 whole entry, looked up): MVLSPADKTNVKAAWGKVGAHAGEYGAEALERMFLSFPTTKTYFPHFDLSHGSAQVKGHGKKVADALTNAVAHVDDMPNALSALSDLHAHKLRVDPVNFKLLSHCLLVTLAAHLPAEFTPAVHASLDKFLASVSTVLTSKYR

Target	log2 fold change [1]	log2 fold change (volasertib)	log2 fold change [2]	log2 fold change (epoxomicin)	log2 fold change [3]	log2 fold change [4]	log2 fold change [5]	log2 fold change (rosiglitazone)	log2 fold change [6]	log2 fold change [7]	log2 fold change (saracatinib)	log2 fold change (sotrastaurin)	log2 fold change (alvocidib)	log2 fold change (Tubastatin A)	log2 fold change [8]	log2 fold change (defactinib)	log2 fold change (rucaparib)	log2 fold change [9]	log2 fold change (encorafenib)	log2 fold change [10]
HDDC2 (UniProt Q7Z4H3)	0.008	0.08	0.014	-0.006	0.034	-0.063	0.025	0.035	-0.102	-0.066	0.045	0.042	-0.049	0.015	0.007	-0.014	-0.014	0.063	0.014	-0.013
HAT1 (UniProt O14929)	-0.185	-0.313 (active)	0.02	0.035	0.014	-0.057	-0.007	0.049	-0.081	0.026	0.047	-0.058	-0.209	0.036	0.05	-0.139	-0.066	-0.061	0.064	-0.017
HMG20A (UniProt Q9NP66)	0.083	-0.155	0.029	-0.107	-0.031	0	0.053	0.017	0.143	-0.003	0.038	-0.106	-0.075	0.018	0.005	0.029	-0.323	-0.015	-0.109	-0.009
FKBP3 (UniProt Q00688)	0.006	0.075	0.03	0.037	0	-0.001	0.001	-0.002	-0.065	0.015	-0.006	0	-0.004	0.017	0	-0.024	-0.052	0.01	0.012	0.033
GSTT1 (UniProt P30711)	0.02	-0.057	-0.038	0.203	-0.019	0.019	-0.034	-0.024	-0.058	-0.002	-0.011	–	-0.023	0.015	-0.029	-0.027	0.028	0	0.023	-0.062
GCC2 (UniProt Q8IWJ2)	0.094	-0.116	0.053	-0.005	0.038	0.013	0.026	-0.01	0.196	0.031	-0.051	-0.077	0.117	0.053	0.061	0.026	0.175	0.031	0.136	-0.049
GGA2 (UniProt Q9UJY4)	0.022	0.059	0.038	-0.033	0.005	–	-0.021	0.083	-0.02	–	-0.054	0.053	-0.034	-0.088	-0.025	0.025	-0.064	-0.054	0.068	0.122
FARS2 (UniProt O95363)	0.01	-0.172	0.109	-0.034	0.036	-0.052	-0.036	0.086	-0.002	-0.319 (active)	-0.026	-0.003	-0.158	-0.045	0.075	-0.023	-0.026	0.074	0.026	-0.054
ICAM1 (UniProt P05362)	0.155	0.078	-0.028	0.008	-0.02	0.012	-0.039	-0.002	-0.073	0.223 (active)	0.035	0.07	-0.004	-0.03	-0.073	-0.026	0.049	0.099	-0.004	0.043
HNRNPH1 (UniProt P31943)	-0.124	-0.583 (active)	0.1	0.018	-0.192	-0.025	0.072	0.025	0.083	-0.247	-0.018	-0.157	-0.163	0.076	-0.065	-0.278	0.08	0.058	0.114	-0.047
GNPAT (UniProt O15228)	-0.065	-0.149	-0.02	0.04	0.044	-0.066	-0.027	0.066	-0.084	-0.354 (active)	0.01	0.077	-0.073	-0.047	0.045	-0.035	-0.06	-0.041	0.001	-0.027
HIST2H2BF isoform 2 (UniProt Q5QNW6)	-0.043	0.153	-0.079	-0.243	0.017	0.231	-0.22	-0.055	0.398	0.084	-0.084	0.074	0.144	0.093	-0.044	0.313	0.325	0.039	0.015	0.05
HS1BP3 (UniProt Q53T59)	-0.038	-0.343 (active)	0.073	0.056	-0.043	–	0.012	0.07	-0.041	–	0.107	-0.078	-0.275	–	-0.005	-0.066	-0.038	0.371 (active)	0.037	-0.175
GINS2 (UniProt Q9Y248)	-0.011	-0.07	0.171	0.014	0.008	-0.135	0.06	0.058	0.064	0.062	-0.078	-0.17	-0.181	0.076	0.025	-0.067	-0.005	0.203	0.017	0.057
HMGN2 (UniProt P05204)	-0.083	0.073	-0.109	-0.082	0.054	-0.041	-0.081	-0.041	0.02	0.071	-0.138	0.156	0.069	-0.05	0.026	0.046	0.13	0.075	-0.091	0.013
HBA1 (UniProt P69905)	0.049	-0.059	-0.038	0.316	0.078	-0.076	0.012	0.022	-0.044	0.153	-0.017	0.036	-0.02	0.035	-0.01	-0.014	-0.036	0.011	-0.043	-0.034
